Assay [1] can be described thus: NCI Yeast Anticancer Drug Screen. Data for the rad50 strain (AID 155).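 Also: 0% = growth of vehicle-only cultures of the same strain.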 The note with it: S. cerevisiae rad50 strain growth inhibition; at 50.0 µM; hits give high values. The essentials: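 Growth of the mutant yeast was measured after compound exposure and referenced to vehicle-treated cultures.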
Assay [2] is described as follows: NCI Yeast Anticancer Drug Screen. Data for the mec2-1 strain (AID 157). As to conditions: S. cerevisiae mec2-1 strain, at 50.0 µM, hits give high values. The essentials:
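Vehicle-treated cultures served as reference for growth inhibition of compound-exposed mec2-1 yeast.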

Assay [3] is described as follows: NCI Yeast Anticancer Drug Screen. Data for the sgs1 mgt1 strain (AID 161).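 Also: 0% = growth of cultures given vehicle only.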 The note with it: S. cerevisiae sgs1 mgt1 strain, at 50.0 µM, hits give high values. The essentials:
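Test agents were incubated with a DNA-repair-mutant yeast strain. Growth was then read and compared against vehicle-treated controls.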

Assay [4] can be described thus: NCI Yeast Anticancer Drug Screen. Data for the cln2 rad14 strain (AID 165).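 Also: 0% = growth equal to vehicle treated cultures.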 As to conditions: S. cerevisiae cln2 rad14 strain, at 50.0 µM, hits give high values. An outline of the steps:
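Each compound was tested on cln2 rad14 yeast. Inhibition of growth was calculated against vehicle-exposed controls.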

The nature of assay [5]: NCI Yeast Anticancer Drug Screen. Data for the bub3 strain (AID 167). The note with it: S. cerevisiae bub3 mutant strain, at 50.0 µM, hits give high values. The essentials: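 Whole-cell yeast assay. The mutant strain was incubated with compounds, and growth inhibition was determined by comparison with vehicle-treated cells.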
A short description of assay [6]: NCI Yeast Anticancer Drug Screen. Data for the mlh1 rad18 strain (AID 175). As to conditions: S. cerevisiae mlh1 rad18 strain growth inhibition; at 50.0 µM; hits give high values. The essentials: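 Vehicle-treated cultures served as the reference for growth inhibition in a yeast strain carrying DNA damage repair alterations exposed to each compound.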

The panel holds about 79,000 compounds, 15% with a hit somewhere; the sample as a whole holds those more often. Values without a mark were called inactive. The source made the active and inactive calls. Rule as the data show it: active = growth inhibition above about 70%; inactive = the rest.

`O=C(O)CCc1cccc2c(=O)cc(-c3ccccc3)oc12`: the growth inhibition is -10.3% in assay [1]; -1.7% in assay [2]; 0.8% in assay [3]; 30.9% in assay [4]; 8.35% in assay [5]; 3.35% in assay [6].
Turning to `CN(C)S(=O)(=O)c1c(N)ncn1C`, the growth inhibition was 12.7% in assay [1]; 6.85% in assay [2]; -9.1% in assay [3]; 7.25% in assay [4]; 9.65% in assay [5]; 5% in assay [6].
For `CC1(C)COC(CCl)OC1`, the growth inhibition in assay [1] is 27.1%; in assay [2], 17.9%; in assay [3], 11.3%; in assay [4], -16.5%; in assay [5], 1.95%; in assay [6], 30.9%.
Take `CC(=O)NS(=O)(=O)c1ccc(NC(=O)CCC(=O)O)cc1`: the growth inhibition in assay [1] was -8.95%; in assay [2], -20.4%; in assay [3] it was 2.4%; in assay [4] it was 7.2%; in assay [5], 9.1%; in assay [6], 4%.
In the case of `CSc1ccc(NC(=O)Nc2cccc(F)c2)cc1`, the growth inhibition in assay [1] was -2.15%; in assay [2], 11.9%; in assay [3] it was 27.2%; in assay [4] it was -18.5%; in assay [5], 42.5%; in assay [6], 35.6%.
Regarding `CC(C)NCC(O)COc1cccc2ccccc12` (stereo not given), the growth inhibition in assay [1] was 19.4%; in assay [2], -32.2%; in assay [3] it was 31.1%; in assay [4] it was 20.6%; in assay [5], 14.9%; in assay [6], 11.1%.
As for `O=C(CCl)Nc1ccc(SSc2ccc(NC(=O)CCl)cc2)cc1`, the growth inhibition in assay [1] is 33.8%; in assay [2], 13%; in assay [3] it was 47.1%; in assay [4], 43.2%; in assay [5], 10.1%; in assay [6] it was 12.9%.
Regarding `CC1(C)C(=O)N2c3ccccc3C3(CC(N4C(=O)c5ccccc5C4=O)C(=O)O3)C2N1C(=O)OCc1ccccc1` (stereo not given), the growth inhibition in assay [1] is 26.1%; in assay [2], 13.8%; in assay [3], 9.35%; in assay [4] it was 15.2%; in assay [5], 14.1%; in assay [6], -13.1%.
Turning to `CCOC(=O)Cc1ccc(-c2csc(Nc3ccc(Cl)cc3)n2)cc1`, the growth inhibition in assay [1] was 49.9%; in assay [2] it was 22.4%; in assay [3], 35%; in assay [4], 24.2%; in assay [5], 24.8%; in assay [6] it was 48.9%.
As for `CCOC(O)C(F)(F)C(F)(F)C(F)(F)F` (stereo not given), the growth inhibition in assay [1] was 9.05%; in assay [2], -32.2%; in assay [3], 3.5%; in assay [4] it was 20.9%; in assay [5], -7.95%; in assay [6], 20.1%.
On to `c1ccc2c(c1)NC1C3(CCC4CCCCC241)SCCS3` (stereo not given), for which the growth inhibition in assay [1] is 9.45%; in assay [2], 2.3%; in assay [3], 6.8%; in assay [4], 8.8%; in assay [5], -2.1%; in assay [6], -1.15%.
As for `CC(=O)CCc1cccc([N+](=O)[O-])c1`, the growth inhibition was -17.6% in assay [1]; -5.1% in assay [2]; -14.5% in assay [3]; -6.85% in assay [4]; -0.15% in assay [5]; -7.25% in assay [6].
On to `CN(c1ccccc1)S(=O)(=O)c1cccc([N+](=O)[O-])c1`, for which the growth inhibition was -25.3% in assay [1]; -44.5% in assay [2]; 0% in assay [3]; -9.5% in assay [4]; 24.3% in assay [5]; -1.55% in assay [6].
`CCOC(=O)C(Cc1ccc([N+](=O)[O-])cc1)(Cc1ccc([N+](=O)[O-])cc1)C(=O)OCC`: the growth inhibition in assay [1] is -8.9%; in assay [2], -0.75%; in assay [3] it was -15.3%; in assay [4], -8.95%; in assay [5], -25.6%; in assay [6], -17.2%.
Regarding `CN(C)C(CN)CC1=C(CC(CN)N(C)C)CCC1` (stereo not given), the growth inhibition in assay [1] is -15.5%; in assay [2], 5.25%; in assay [3], -5.5%; in assay [4], -1%; in assay [5], -5.25%; in assay [6], 17.6%.
On to `CN1CCCCC1C[CH2][Sn]([c]1ccccc1)([c]1ccccc1)[c]1ccccc1` (stereo not given), for which the growth inhibition in assay [1] is 99.6% (active); in assay [2] it was 99.5% (active); in assay [3], 99.7% (active); in assay [4] it was 99.2% (active); in assay [5], 99.2% (active); in assay [6], 99.5% (active).
As for `C[N+](C)(C)c1ccc2ccccc2n1`, the growth inhibition was -9.15% in assay [1]; -1.6% in assay [2]; -19.9% in assay [3]; 1.15% in assay [4]; -8.7% in assay [5]; -2.7% in assay [6].
Consider `COC(=O)c1nc(SC)[nH]c1CC(N)=O`, for which the growth inhibition was 43.5% in assay [1]; 22.4% in assay [2]; 20.5% in assay [3]; -22.8% in assay [4]; 32.7% in assay [5]; -15.2% in assay [6].
In the case of `CCCCSCCC(=O)O`, the growth inhibition in assay [1] is 18.4%; in assay [2] it was -3.05%; in assay [3] it was -22.2%; in assay [4] it was 3.95%; in assay [5], 5.95%; in assay [6], 5.85%.
Turning to `CCN(c1ccccc1)S(=O)(=O)c1cc(N)ccc1C`, the growth inhibition was -23.8% in assay [1]; -10.7% in assay [2]; 2.55% in assay [3]; -2.8% in assay [4]; -0.25% in assay [5]; 4.55% in assay [6].
Take `COc1ccc(C(C)=O)cc1C=O`: the growth inhibition in assay [1] was 1.4%; in assay [2] it was 9.65%; in assay [3], -2.65%; in assay [4], -13.2%; in assay [5], -20.1%; in assay [6], 16.2%.
For the compound `CC1COS(=O)(=O)CS(=O)(=O)O1` (stereo not given), the growth inhibition was -61.2% in assay [1]; -17.4% in assay [2]; -15.8% in assay [3]; -57.8% in assay [4]; 6.7% in assay [5]; -16.1% in assay [6].
Turning to `CC1=C(C(c2ccccc2)c2ccccc2)C(=O)c2ccccc2C1=O`, the growth inhibition in assay [1] is -3.35%; in assay [2] it was -6.5%; in assay [3] it was 1.45%; in assay [4], 1.5%; in assay [5], -31.8%; in assay [6] it was -0.7%.
Take `CC(=O)Nc1c(C)cc(C)cc1[N+](=O)[O-]`: the growth inhibition was 8.05% in assay [1]; 7.15% in assay [2]; -12.9% in assay [3]; 2.65% in assay [4]; 6.4% in assay [5]; 22.1% in assay [6].
Consider `CNC(=O)NCCc1c[nH]c2ccccc12`, for which the growth inhibition in assay [1] is -35.9%; in assay [2], -19.9%; in assay [3], -49.1%; in assay [4], -24.1%; in assay [5] it was -26.7%; in assay [6], -40.9%.
Turning to `CC(C)=C1CCC/C1=N\Nc1ccc([N+](=O)[O-])cc1[N+](=O)[O-]`, the growth inhibition was -5.9% in assay [1]; -1.35% in assay [2]; 0.15% in assay [3]; -25.8% in assay [4]; 4.6% in assay [5]; -8.75% in assay [6].
Consider `CCOC(=O)C(N=Nc1ccc(S(N)(=O)=O)cc1)C(C)=O` (stereo not given), for which the growth inhibition in assay [1] is -0.9%; in assay [2], -15.1%; in assay [3], -12.7%; in assay [4], -4.25%; in assay [5], -13.2%; in assay [6], 16.1%.
As for `COCc1ccnn1-c1ccccc1C`, the growth inhibition in assay [1] is -5.85%; in assay [2], 13.5%; in assay [3] it was 9.3%; in assay [4], -8.45%; in assay [5] it was 5.2%; in assay [6], -6.05%.
For the compound `CN1CCC2(CC1)C(=O)N(NC(N)=O)C(=O)C2c1ccccc1` (stereo not given), the growth inhibition in assay [1] is 15%; in assay [2] it was 2.15%; in assay [3] it was 5.7%; in assay [4], 1.2%; in assay [5], 1%; in assay [6] it was 13.8%.
For `CC(C#N)NC(=O)NC(C)C(N)=O` (stereo not given), the growth inhibition in assay [1] was 3.85%; in assay [2], 6.3%; in assay [3] it was -5%; in assay [4], -48.3%; in assay [5] it was 8.2%; in assay [6], -27.7%.
For the compound `CCOC(=O)c1ccc(CSc2ccc(N)cc2)c([N+](=O)[O-])c1`, the growth inhibition in assay [1] is -0.6%; in assay [2] it was 7.15%; in assay [3], 17.4%; in assay [4], 11.4%; in assay [5], 2.3%; in assay [6], 20.2%.
Consider `O=C(c1ccc(Cl)cc1Cl)N(/N=C/C=C/c1ccccc1)c1nnc(-c2ccccc2)c(-c2ccccc2)n1`, for which the growth inhibition in assay [1] was -17.1%; in assay [2], 8.8%; in assay [3], -21.3%; in assay [4] it was 32.5%; in assay [5], 2.2%; in assay [6], 13%.
`COc1cc2c(c([N+](=O)[O-])c1)NC(=O)C(C)S2` (stereo not given): the growth inhibition in assay [1] is -11.3%; in assay [2] it was -33.6%; in assay [3], -19.4%; in assay [4] it was 28.8%; in assay [5], 2.15%; in assay [6], 3.65%.
Turning to `COC1OC(C(C)O)C2OC(C)(C)OC12` (stereo not given), the growth inhibition is 40.5% in assay [1]; 29.1% in assay [2]; 32.2% in assay [3]; 1.5% in assay [4]; 18.9% in assay [5]; 13.3% in assay [6].
For the compound `COc1c(NC(=O)C(Br)C(Br)C(=O)O)cccc1[N+](=O)[O-]` (stereo not given), the growth inhibition in assay [1] is -20.9%; in assay [2] it was 19.5%; in assay [3] it was -7.65%; in assay [4], 85% (active); in assay [5], -2.85%; in assay [6], -2.25%.
For the compound `Cc1ccc(S(=O)(=O)OCC2C(c3ccccc3)CCC(c3ccccc3)C2COS(=O)(=O)c2ccc(C)cc2)cc1` (stereo not given), the growth inhibition in assay [1] was -5.6%; in assay [2], -5.4%; in assay [3], -16.1%; in assay [4], -28.6%; in assay [5] it was 4.25%; in assay [6], 4.45%.
Turning to `O=c1nc(NC(c2ccccc2)(c2ccccc2)c2ccccc2)ccn1CCCl`, the growth inhibition in assay [1] was -5.35%; in assay [2], 4.55%; in assay [3] it was -1.5%; in assay [4], -23.9%; in assay [5] it was -20.9%; in assay [6], -9.7%.
`Cc1ccc(S(=O)(=O)Cc2c(C)cc(C)cc2C)cc1`: the growth inhibition in assay [1] is 12.3%; in assay [2], 3.8%; in assay [3], -2.25%; in assay [4], -30.9%; in assay [5], -10.6%; in assay [6], 1.15%.
On to `CCOC(Nc1ccc(Cl)cc1Cl)C(=O)c1ccccc1` (stereo not given), for which the growth inhibition in assay [1] is 8.65%; in assay [2], 6.05%; in assay [3] it was -2.8%; in assay [4], 1.85%; in assay [5], 11.8%; in assay [6], 1.8%.
In the case of `COc1ccc2ccccc2c1Br`, the growth inhibition was -11.3% in assay [1]; 8.25% in assay [2]; -3.25% in assay [3]; -24.1% in assay [4]; -19.3% in assay [5]; 8.65% in assay [6].
